Experimental findings from PubChem BioAssay AID624116 (National Center for Advancing Translational Sciences (NCATS), 2012) are described below.

Inconclusive results are not listed. The source made the active and inactive calls. The call rests on the fitted dose curve; in most records, active means well fitted activation curve with a large enough effect; inconclusive means small, poorly fitted or top-dose-only effect; inactive means no such curve, though single readings can be large or run the other way.

The experiment can be described thus: qHTS Assay for Rab9 Promoter Activators: Hit Validation Using Renilla Luciferase Read-Out for Rab9. The note with it: Huh7 Rab9 promoter Renilla luciferase reporter, 24 h; series mostly up to 76.9 µM. The source says:
Niemann Pick Type C (NPC) is a rare neurodegenerative lipidosis that is characterized by lipid storage in the endosomal/lysosomal system. Treatment modalities for this devastating disease are currently non-existent due to the severe obstacles associated with accessing the central nervous system with proteins or genes. The majority of mutations causing NPC disease are missense mutations that are distributed throughout the length of the NPC1 protein, with the most prevalent being the I1061T allele. Although NPC1 mutant proteins may be functional, they are typically trapped in the ER due to misfolding. […] We have developed and optimized a cell based renilla luciferase reporter assay in 1536 well format for the identification of up-regulators of the mutant Rab9 promoter. This assay presents data on the validation of hits from the primary screen, which used a firefly luciferase read-out. NIH Chemical Genomics Center [NCGC] NIH Molecular Libraries Probe Production centers Network [MLPCN] MLPCN Grant: MH089375 Assay Submitter (PI): Yiannis A. Ioannou
Huh7 cells stably expressing NPC promoter-luciferase will be seeded at 1,500 cells/well in 5 uL in 1,536-well white opaque plates with 23 nL/well of compound in DMSO solution. The assay plates will be incubated at 37 deg C for 24 hours, after which 3 uL/well BriteLite plus luciferase detection reagent mixture (Perkin Elmer) will be added. Luminescence signal will be measured in a ViewLux plate reader (Perkin Elmer) after a 10 minute incubation at the room temperature.
On the technique in general: qHTS replaces the single test concentration by a dilution series.
For the molecule `COc1ccc(C(CC(=O)N2CCC3(CC2)OCCO3)NS(=O)(=O)c2ccc(F)cc2)cc1` (stereo unspecified), the outcome was inactive. Consider `O=C1c2ccccc2C(=O)N1Cc1nc2ccccc2c(=O)n1-c1cccnc1`, for which the result was inactive.

With `CN1CCc2cc3c(c4c2C1Cc1ccccc1-4)OCO3` (stereo unspecified), the result was inactive. Regarding `COc1cccc(CCNCc2ccc(SC)cc2)c1`, the outcome was inactive.

Consider `Cc1cccn2c(NCC3CCCO3)c(C(C)C)nc12` (stereo unspecified), for which the outcome was inactive. As to `CCC(=NCc1cccnc1)c1c(O)n(-c2ccccc2)c(=O)[nH]c1=O`, the result was inactive.
